The values below come from the supplement of paper PMC12645437, “Orthogonal IMiD-Degron Pairs Induce Selective Protein Degradation in Cells” (ACS Chemical Biology, 2025).

For this assay, the target named is T1, CRBN, Q96SW2.
T1 chain: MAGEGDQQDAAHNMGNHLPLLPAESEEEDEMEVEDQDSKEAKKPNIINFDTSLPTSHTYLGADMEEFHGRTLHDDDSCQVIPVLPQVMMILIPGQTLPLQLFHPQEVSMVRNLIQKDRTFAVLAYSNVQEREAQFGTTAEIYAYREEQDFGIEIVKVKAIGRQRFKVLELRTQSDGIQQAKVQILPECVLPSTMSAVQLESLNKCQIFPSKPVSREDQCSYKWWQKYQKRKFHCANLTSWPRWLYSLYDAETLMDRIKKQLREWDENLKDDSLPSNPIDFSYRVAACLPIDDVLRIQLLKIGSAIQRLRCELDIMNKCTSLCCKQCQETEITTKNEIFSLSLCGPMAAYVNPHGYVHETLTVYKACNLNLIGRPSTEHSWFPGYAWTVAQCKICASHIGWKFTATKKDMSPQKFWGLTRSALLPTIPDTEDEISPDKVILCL
Kind of assay: log2 fold change of degron read counts, EGFP-low vs EGFP+ sorted cells (limma voom), compound-induced degradation; higher = more compound-induced degradation of the degron-EGFP fusion; degrons are variants of IKZF1/3 zinc finger 2; compound dose not given here. Particulars: Jurkat, 18 h.

Setting [1] is: compound: compound 19 (5-tert-butyl-thalidomide).
Where [2] appears, read: compound: compound 22 (5-morpholino-thalidomide).
[3] abbreviates: compound: compound 33 (diphenyl IMiD analogue).

Over roughly 8,300 sequences, “log2 fold change of degron read counts, EGFP-low vs EGFP+ sorted cells (limma voom), compound-induced degradation” has its median near -1.1; the highest 2% begin near 3.2. For the sample, the highest values were picked, then their nearest neighbours and some sequences at random.
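Further: pooled lentiviral library of zinc finger degron-EGFP fusions in mCherry-positive Jurkat cells, FACS-sorted after compound exposure, with degron abundance counted by next-generation sequencing.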

Regarding FCCDICGAMFTQKGNLLRHIKL [46F_47C_49D_50I_52G_53A_54M_55F_67L_, Q9UKT9], the “log2 fold change of degron read counts” value under setting [1] is 0.674, the “log2 fold change of degron read counts” value under setting [2] stood at 0.00358, the “log2 fold change of degron read counts” value under setting [3] is 0.721 and the “log2 fold change of degron read counts” value (compound: thalidomide) was -0.808.
For FWCNVCGACFTQKGNLLRHIKL [46F_47W_49N_50V_52G_53A_54C_55F_67L_, Q9UKT9] the same measures were 1.84, 2.89, 1.57 and -0.431.
On the same counts, the results for FYCNQCGHAFTQKGNLLRHIKL [46F_47Y_49N_50Q_52G_53H_54A_55F_67L_, Q9UKT9] are -2.34, -2.37, -2.98 and -2.66.
Consider FLCDICGASFTQKGNLLRHIKL [46F_47L_49D_50I_52G_53A_54S_55F_67L_, Q9UKT9], for which the “log2 fold change of degron read counts” value reads like this: under setting [1], 0.329; under setting [2], -1.41; under setting [3], 0.103; (compound: thalidomide) -0.525.
On the same counts, the results for FNCDICGAEFTQKGNLLRHIKL [46F_47N_49D_50I_52G_53A_54E_55F_67L_, Q9UKT9] are 0.228, -1.87, -2.21 and -2.45.
Consider FECEICGHGFTQKGNLLRHIKL [46F_47E_49E_50I_52G_53H_54G_55F_67L_, Q9UKT9], for which the “log2 fold change of degron read counts” value by setting is: under setting [1], -3.39; under setting [2], -3.7; under setting [3], -2.59; (compound: thalidomide) -2.45.
On the same counts, the results for FTCEICGRLFTQKGNLLRHIKL [46F_47T_49E_50I_52G_53R_54L_55F_67L_, Q9UKT9] are -2.87, -2.3, -0.938 and -0.343.
For LWCNQCGFPCTQKGNLLRHIKL [46L_47W_49N_50Q_52G_53F_54P_55C_67L_, Q9UKT9] the same measures were -0.74, -1.09, -1.33 and -1.27.
Consider FYCPQCGAWFTQKGNLLRHIKL [46F_47Y_49P_50Q_52G_53A_54W_55F_67L_, Q9UKT9], for which the “log2 fold change of degron read counts” value under setting [1] was -0.595, the “log2 fold change of degron read counts” value under setting [2] was -1.07, the “log2 fold change of degron read counts” value under setting [3] was -0.405 and the “log2 fold change of degron read counts” value (compound: thalidomide) was -1.33.
Turning to FECNVCGAHFTQKGNLLRHIKL [46F_47E_49N_50V_52G_53A_54H_55F_67L_, Q9UKT9], the “log2 fold change of degron read counts” value is -2.58 under setting [1], -2.72 under setting [2], -0.566 under setting [3] and -0.594 (compound: thalidomide).
As to FLCDVCGACFTQKGNLLRHIKL [46F_47L_49D_50V_52G_53A_54C_55F_67L_, Q9UKT9], the “log2 fold change of degron read counts” value was -1.03 under setting [1], -2.05 under setting [2], 0.211 under setting [3] and -0.875 (compound: thalidomide).
For FWCPICGREFTQKGNLLRHIKL [46F_47W_49P_50I_52G_53R_54E_55F_67L_, Q9UKT9] the same measures were 0.147, -0.132, 1.23 and -0.495.
For FLCPVCGAGFTQKGNLLRHIKL [46F_47L_49P_50V_52G_53A_54G_55F_67L_, Q9UKT9], the “log2 fold change of degron read counts” value runs as follows: under setting [1], 1.38; under setting [2], 0.0992; under setting [3], 1.5; (compound: thalidomide) 0.959.
On the same counts, the results for FKCPVCGATFTQKGNLLRHIKL [46F_47K_49P_50V_52G_53A_54T_55F_67L_, Q9UKT9] are -1.61, -2.57, -2.5 and -0.961.
For FMCPVCGATFTQKGNLLRHIKL [46F_47M_49P_50V_52G_53A_54T_55F_67L_, Q9UKT9] the same measures were -1.09, 0.0816, 1.9 and 1.06.
For FWCPVCGATFTQKGNLLRHIKL [46F_47W_49P_50V_52G_53A_54T_55F_67L_, Q9UKT9] the same measures were 2.12, 3.45, 1.55 and 0.523.
As for FGCPVCGATFTQKGNLLRHIKL [46F_47G_49P_50V_52G_53A_54T_55F_67L_, Q9UKT9], the “log2 fold change of degron read counts” value runs as follows: under setting [1], 3.66; under setting [2], 2.4; under setting [3], 2.06; (compound: thalidomide) 1.12.
For FNCPVCGATFTQKGNLLRHIKL [46F_47N_49P_50V_52G_53A_54T_55F_67L_, Q9UKT9] the same measures were 1.23, -0.0199, 1.21 and 0.0692.
For FVCPVCGATFTQKGNLLRHIKL [46F_47V_49P_50V_52G_53A_54T_55F_67L_, Q9UKT9] the same measures were -1.12, 1.27, 1.62 and 2.01.
For FCCPVCGATFTQKGNLLRHIKL [46F_47C_49P_50V_52G_53A_54T_55F_67L_, Q9UKT9] the same measures were 1.17, 1.86, 2.81 and 2.11.
Take FDCPVCGATFTQKGNLLRHIKL [46F_47D_49P_50V_52G_53A_54T_55F_67L_, Q9UKT9]: the “log2 fold change of degron read counts” value runs as follows: under setting [1], 1.07; under setting [2], -0.459; under setting [3], 0.762; (compound: thalidomide) 1.24.
On the same counts, the results for FLCPVCGATFTQKGNLLRHIKL [46F_47L_49P_50V_52G_53A_54T_55F_67L_, Q9UKT9] are -1.39, -1.44, 0.984 and 1.09.
On the same counts, the results for FQCPVCGATFTQKGNLLRHIKL [46F_47Q_49P_50V_52G_53A_54T_55F_67L_, Q9UKT9] are 0.396, 2.89, 2.57 and 3.79.
On the same counts, the results for FECPVCGATFTQKGNLLRHIKL [46F_47E_49P_50V_52G_53A_54T_55F_67L_, Q9UKT9] are -0.45, -0.774, 1.74 and 2.82.
With FFCPVCGATFTQKGNLLRHIKL [46F_47F_49P_50V_52G_53A_54T_55F_67L_, Q9UKT9], the “log2 fold change of degron read counts” value under setting [1] turned out to be 2.59, the “log2 fold change of degron read counts” value under setting [2] was found to be 3.54, the “log2 fold change of degron read counts” value under setting [3] was 1.59 and the “log2 fold change of degron read counts” value (compound: thalidomide) is 1.17.
